Tests used:
Assay in all cases: DAPPL (digital affinity profiling via proximity ligation, sequencing); 10 mM Tris-HCl pH 7.5, 50 mM NaCl, 1 mM DTT, 4% glycerol, room temperature, 30 min; GST-TFs on glutathione beads, 16-mer random dsDNA library, 0.1% formaldehyde crosslink after washing; high values mean tight binding
Conditions in all cases: protein: recombinant; tags: N-terminal GST; dsDNA, one strand shown
[1] = target: T1, FLI1 (Homo sapiens, UniProt Q01543 1-452)
T1 sequence: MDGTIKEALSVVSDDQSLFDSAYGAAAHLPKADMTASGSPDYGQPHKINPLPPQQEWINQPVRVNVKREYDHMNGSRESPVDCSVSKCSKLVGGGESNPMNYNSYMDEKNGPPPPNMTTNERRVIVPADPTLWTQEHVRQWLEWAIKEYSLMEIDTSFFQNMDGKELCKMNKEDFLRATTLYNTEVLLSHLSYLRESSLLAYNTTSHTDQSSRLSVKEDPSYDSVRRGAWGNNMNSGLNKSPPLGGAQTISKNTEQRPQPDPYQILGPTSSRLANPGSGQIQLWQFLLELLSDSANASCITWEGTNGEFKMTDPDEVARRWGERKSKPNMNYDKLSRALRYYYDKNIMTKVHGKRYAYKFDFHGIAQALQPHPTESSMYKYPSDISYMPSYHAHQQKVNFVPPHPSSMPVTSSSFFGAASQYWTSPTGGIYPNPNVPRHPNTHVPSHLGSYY
Summary of the method: (§1)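 Human transcription factors carrying a GST fusion were produced in yeast, bound to glutathione beads, tagged with DNA barcodes and pooled together with a tag-only sample. Each pool was held with 200 nmole of a random double-stranded 16-mer DNA library in Tris/NaCl/DTT/glycerol buffer for 30 min at room temperature, then washed, crosslinked in 0.1% formaldehyde, proximity-ligated with BsaI/T4 ligase (1 h, 37 °C), PCR-amplified and sequenced on an Illumina NextSeq500. Binding signal is the read frequency of each hexamer for a given factor divided by its frequency in the tag-only sample.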

[2] = target: T2, ELK1 (Homo sapiens, UniProt P19419 1-428)
T2 sequence: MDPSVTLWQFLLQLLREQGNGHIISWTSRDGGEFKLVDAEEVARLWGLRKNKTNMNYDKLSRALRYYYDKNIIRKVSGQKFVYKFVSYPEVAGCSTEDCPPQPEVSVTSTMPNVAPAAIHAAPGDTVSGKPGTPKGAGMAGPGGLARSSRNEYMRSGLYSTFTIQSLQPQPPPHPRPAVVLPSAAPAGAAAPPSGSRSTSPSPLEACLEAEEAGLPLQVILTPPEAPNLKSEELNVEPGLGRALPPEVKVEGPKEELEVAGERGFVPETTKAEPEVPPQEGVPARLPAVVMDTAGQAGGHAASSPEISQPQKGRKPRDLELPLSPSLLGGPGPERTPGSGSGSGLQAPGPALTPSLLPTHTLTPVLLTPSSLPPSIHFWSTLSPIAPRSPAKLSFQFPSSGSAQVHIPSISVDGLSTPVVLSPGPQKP
Summary of the method: as §1

[3] = target: T3, GABPA (Homo sapiens, UniProt Q06546 1-454)
T3 sequence: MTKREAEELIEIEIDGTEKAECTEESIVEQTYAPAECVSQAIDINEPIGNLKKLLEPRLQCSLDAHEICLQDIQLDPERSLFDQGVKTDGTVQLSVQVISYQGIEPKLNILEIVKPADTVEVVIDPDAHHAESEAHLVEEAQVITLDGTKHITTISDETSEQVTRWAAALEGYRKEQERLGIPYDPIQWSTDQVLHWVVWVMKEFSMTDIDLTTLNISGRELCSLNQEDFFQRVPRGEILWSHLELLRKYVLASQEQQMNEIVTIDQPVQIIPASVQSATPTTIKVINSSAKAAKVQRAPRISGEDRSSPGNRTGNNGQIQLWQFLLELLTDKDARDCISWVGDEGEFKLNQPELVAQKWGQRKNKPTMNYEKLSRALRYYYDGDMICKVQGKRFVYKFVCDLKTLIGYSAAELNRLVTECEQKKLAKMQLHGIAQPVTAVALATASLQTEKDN
Summary of the method: as §1

[4] = target: T4, ERG (Homo sapiens, UniProt P11308 1-479)
T4 sequence: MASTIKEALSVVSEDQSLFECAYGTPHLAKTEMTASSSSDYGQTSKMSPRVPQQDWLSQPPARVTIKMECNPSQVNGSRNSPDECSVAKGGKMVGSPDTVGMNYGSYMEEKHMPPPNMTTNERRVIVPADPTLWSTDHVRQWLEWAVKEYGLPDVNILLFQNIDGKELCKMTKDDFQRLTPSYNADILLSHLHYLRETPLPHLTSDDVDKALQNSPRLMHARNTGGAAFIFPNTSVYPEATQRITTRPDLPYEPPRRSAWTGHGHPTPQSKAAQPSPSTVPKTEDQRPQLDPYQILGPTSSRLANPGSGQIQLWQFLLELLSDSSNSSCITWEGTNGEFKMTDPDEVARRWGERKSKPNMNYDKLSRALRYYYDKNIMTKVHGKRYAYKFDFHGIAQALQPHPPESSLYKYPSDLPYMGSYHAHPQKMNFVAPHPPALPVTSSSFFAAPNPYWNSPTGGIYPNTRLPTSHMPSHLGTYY
Summary of the method: as §1

[5] = target: ELF1 (Homo sapiens, UniProt P32519 1-619)
Summary of the method: as §1

[6] = target: SPI1 (Homo sapiens, UniProt P17947 1-270)
Summary of the method: as §1

[7] = target: T5, ELK3 (Homo sapiens, UniProt P41970 1-407)
T5 sequence: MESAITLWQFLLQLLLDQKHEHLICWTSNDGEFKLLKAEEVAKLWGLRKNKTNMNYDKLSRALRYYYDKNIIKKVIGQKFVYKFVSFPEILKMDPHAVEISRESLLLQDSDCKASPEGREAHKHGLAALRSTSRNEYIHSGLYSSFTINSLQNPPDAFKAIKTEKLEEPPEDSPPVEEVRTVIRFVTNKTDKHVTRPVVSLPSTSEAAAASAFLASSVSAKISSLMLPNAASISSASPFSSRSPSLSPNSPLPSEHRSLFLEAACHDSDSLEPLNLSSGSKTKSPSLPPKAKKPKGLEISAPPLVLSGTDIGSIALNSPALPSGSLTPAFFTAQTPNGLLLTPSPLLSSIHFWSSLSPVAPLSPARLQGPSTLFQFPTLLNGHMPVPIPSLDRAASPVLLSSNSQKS
Summary of the method: as §1

[8] = target: T6, FEV (Homo sapiens, UniProt Q99581 1-238)
T6 sequence: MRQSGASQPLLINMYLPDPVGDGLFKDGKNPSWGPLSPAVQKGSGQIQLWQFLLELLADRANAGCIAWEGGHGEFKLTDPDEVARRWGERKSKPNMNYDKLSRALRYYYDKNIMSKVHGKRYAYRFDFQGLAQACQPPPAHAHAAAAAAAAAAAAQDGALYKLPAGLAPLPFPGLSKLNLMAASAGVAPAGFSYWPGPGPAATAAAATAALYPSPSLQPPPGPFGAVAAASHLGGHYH
Summary of the method: as §1

[9] = target: ELF4 (Homo sapiens, UniProt Q99607 1-663)
Summary of the method: as §1

[10] = target: T7, ELK4 (Homo sapiens, UniProt P28324-2 1-405)
T7 sequence: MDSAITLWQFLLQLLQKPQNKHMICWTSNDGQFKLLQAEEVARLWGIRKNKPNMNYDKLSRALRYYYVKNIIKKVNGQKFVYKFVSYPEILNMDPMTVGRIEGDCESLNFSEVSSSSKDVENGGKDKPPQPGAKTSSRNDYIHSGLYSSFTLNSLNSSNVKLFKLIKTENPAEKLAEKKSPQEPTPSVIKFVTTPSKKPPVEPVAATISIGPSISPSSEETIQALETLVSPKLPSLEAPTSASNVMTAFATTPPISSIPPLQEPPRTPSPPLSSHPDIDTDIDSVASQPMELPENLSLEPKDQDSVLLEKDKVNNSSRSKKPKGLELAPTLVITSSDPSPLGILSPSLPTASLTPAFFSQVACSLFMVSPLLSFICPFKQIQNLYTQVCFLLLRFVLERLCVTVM
Summary of the method: as §1

[11] = target: T8, ETV2 (Homo sapiens, UniProt O00321 1-342)
T8 sequence: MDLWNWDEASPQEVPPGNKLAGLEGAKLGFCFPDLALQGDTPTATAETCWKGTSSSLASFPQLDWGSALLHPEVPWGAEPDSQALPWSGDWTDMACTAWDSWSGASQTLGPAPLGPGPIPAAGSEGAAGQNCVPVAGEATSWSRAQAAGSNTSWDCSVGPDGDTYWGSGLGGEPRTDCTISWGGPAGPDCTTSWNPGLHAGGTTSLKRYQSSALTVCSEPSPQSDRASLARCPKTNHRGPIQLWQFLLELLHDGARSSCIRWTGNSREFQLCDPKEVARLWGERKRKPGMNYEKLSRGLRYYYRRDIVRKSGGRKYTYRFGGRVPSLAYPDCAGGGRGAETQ
Summary of the method: as §1

[12] = target: T9, ETV3L (Homo sapiens, UniProt Q6ZN32 1-361)
T9 sequence: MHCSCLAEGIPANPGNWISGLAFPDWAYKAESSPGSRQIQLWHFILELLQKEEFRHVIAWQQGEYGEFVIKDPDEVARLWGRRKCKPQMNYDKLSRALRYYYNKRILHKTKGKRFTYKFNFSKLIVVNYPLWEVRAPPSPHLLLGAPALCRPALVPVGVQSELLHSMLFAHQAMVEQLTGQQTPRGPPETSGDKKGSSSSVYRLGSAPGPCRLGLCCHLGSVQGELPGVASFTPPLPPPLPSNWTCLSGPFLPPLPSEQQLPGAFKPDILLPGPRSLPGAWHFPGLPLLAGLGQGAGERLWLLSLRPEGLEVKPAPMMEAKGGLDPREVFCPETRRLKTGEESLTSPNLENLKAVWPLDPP
Summary of the method: as §1

[13] = target: T10, SPDEF (Homo sapiens, UniProt O95238 1-335)
T10 sequence: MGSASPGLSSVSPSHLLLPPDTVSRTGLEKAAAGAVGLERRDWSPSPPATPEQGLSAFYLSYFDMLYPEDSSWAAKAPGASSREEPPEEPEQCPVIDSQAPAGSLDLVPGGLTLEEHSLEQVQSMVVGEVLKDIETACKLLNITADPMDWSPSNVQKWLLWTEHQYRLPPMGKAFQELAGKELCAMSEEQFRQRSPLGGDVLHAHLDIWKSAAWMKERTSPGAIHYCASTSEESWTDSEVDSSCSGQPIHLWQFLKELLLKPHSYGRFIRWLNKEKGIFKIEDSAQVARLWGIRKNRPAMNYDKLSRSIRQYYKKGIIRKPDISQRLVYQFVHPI
Summary of the method: as §1

[14] = target: T11, ETV7 (Homo sapiens, UniProt Q9Y603 1-341)
T11 sequence: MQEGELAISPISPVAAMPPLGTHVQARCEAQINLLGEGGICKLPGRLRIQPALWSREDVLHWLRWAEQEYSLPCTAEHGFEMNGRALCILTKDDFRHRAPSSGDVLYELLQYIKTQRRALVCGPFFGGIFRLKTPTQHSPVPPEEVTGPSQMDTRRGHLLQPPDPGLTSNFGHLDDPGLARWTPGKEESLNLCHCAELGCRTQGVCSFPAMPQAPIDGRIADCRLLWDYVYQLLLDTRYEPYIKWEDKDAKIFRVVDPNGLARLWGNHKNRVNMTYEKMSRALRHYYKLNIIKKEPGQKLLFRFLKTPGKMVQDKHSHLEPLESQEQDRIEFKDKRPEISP
Summary of the method: as §1

[15] = target: T12, ETV3 (Homo sapiens, UniProt P41162-2 1-143)
T12 sequence: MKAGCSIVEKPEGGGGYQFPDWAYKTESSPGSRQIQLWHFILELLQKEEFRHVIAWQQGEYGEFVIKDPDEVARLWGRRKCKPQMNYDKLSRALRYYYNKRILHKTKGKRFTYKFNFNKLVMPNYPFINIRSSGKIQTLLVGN
Summary of the method: as §1

[16] = target: ETV6 (Homo sapiens, UniProt P41212 1-452)
Summary of the method: as §1

ELF1, sequence (P32519 whole entry): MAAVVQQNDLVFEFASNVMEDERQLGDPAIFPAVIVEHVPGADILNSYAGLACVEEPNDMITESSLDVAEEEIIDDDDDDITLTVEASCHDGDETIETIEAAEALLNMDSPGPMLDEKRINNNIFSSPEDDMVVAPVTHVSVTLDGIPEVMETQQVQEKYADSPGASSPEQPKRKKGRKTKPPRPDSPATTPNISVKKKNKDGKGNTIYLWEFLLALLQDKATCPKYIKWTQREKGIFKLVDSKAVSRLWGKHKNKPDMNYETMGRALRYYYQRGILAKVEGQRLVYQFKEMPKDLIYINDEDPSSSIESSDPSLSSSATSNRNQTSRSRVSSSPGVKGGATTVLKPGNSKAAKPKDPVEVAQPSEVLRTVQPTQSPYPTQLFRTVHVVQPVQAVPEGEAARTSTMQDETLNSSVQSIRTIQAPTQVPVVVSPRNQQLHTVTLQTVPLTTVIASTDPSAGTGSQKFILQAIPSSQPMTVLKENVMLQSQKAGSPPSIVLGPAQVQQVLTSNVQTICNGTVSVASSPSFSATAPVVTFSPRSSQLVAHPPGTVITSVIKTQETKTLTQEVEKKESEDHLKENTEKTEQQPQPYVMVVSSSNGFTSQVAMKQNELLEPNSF
ELF4, sequence (Q99607 whole entry): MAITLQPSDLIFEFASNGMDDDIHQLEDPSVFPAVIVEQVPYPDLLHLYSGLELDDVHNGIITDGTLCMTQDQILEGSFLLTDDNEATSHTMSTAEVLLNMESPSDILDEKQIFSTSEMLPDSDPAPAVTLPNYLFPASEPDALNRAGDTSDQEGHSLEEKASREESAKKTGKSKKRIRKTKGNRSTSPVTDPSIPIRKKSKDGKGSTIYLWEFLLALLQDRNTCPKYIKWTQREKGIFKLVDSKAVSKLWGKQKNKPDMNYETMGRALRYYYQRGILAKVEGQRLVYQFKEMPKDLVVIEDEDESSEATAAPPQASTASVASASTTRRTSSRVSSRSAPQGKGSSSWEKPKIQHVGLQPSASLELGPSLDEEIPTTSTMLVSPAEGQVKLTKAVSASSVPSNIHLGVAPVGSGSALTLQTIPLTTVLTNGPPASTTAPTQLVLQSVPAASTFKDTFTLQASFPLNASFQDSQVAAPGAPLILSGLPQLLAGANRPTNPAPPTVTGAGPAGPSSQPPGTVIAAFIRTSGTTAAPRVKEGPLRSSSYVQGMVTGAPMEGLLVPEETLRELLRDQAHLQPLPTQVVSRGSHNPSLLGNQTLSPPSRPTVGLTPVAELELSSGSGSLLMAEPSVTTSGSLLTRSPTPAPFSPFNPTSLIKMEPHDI
ETV6, sequence (P41212 whole entry): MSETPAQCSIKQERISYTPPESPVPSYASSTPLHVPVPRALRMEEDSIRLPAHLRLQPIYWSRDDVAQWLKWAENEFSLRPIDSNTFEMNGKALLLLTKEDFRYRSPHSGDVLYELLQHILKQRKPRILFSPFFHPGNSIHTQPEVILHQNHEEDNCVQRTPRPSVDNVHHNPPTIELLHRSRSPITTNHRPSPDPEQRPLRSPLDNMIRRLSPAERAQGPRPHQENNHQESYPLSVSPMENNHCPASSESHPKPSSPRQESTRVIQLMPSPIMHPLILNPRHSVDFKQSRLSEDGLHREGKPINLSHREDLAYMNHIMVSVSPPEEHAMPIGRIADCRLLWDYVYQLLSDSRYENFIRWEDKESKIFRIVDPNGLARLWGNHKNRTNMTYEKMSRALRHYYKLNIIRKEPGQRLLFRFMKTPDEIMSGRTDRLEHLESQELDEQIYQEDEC

For CGCGGC, the binding signal [1] was 1.1 fold enrichment (6-mer frequency, TF over GST control), the binding signal [2] was 1.08 fold enrichment (6-mer frequency, TF over GST control) and the binding signal [3] was 1.15 fold enrichment (6-mer frequency, TF over GST control). The binding signal [4] was 1.05 fold enrichment (6-mer frequency, TF over GST control), the binding signal [5] was 1.04 fold enrichment (6-mer frequency, TF over GST control) and the binding signal [6] was 1.05 fold enrichment (6-mer frequency, TF over GST control). For the same sequence, the binding signal [7] was 1 fold enrichment (6-mer frequency, TF over GST control), the binding signal [8] was 1.06 fold enrichment (6-mer frequency, TF over GST control) and the binding signal [9] was 1.15 fold enrichment (6-mer frequency, TF over GST control). For the same sequence, the binding signal [10] was 1.12 fold enrichment (6-mer frequency, TF over GST control), the binding signal [11] was 1.01 fold enrichment (6-mer frequency, TF over GST control) and the binding signal [12] was 1.01 fold enrichment (6-mer frequency, TF over GST control). For the same sequence, the binding signal [13] was 1.04 fold enrichment (6-mer frequency, TF over GST control), the binding signal [14] was 1.03 fold enrichment (6-mer frequency, TF over GST control) and the binding signal [15] was 1.04 fold enrichment (6-mer frequency, TF over GST control). The binding signal [16] was 1.15 fold enrichment (6-mer frequency, TF over GST control).

From publication PMC7862700, “An all-to-all approach to the identification of sequence-specific readers for epigenetic DNA modifications on cytosine”
